# A selection: hits, their analogues and other compounds. The true share with any hit is near 10%.
# GPT2 inhibitor = Primary qHTS assay for inhibitors of Glutamate pyruvate transaminase 2 (GPT2); Alanine aminotransferase 2 (Homo sapiens), Q8TD30; Recombinant GPT2, coupled pyruvate oxidase/HRP Amplex Red fluorescence; Potency, µM (series often up to 57.7 µM), for the others: top-dose activity change, negative = inhibition, usual class: inhibitors; 0.25% of 100,000 active; AID 1671188, 2021; also: nearly all actives have a fitted effect of over 60% in size
#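 Fluorescence read-out: pyruvate from GPT2 turnover coupled to pyruvate oxidase, HRP and Amplex Red (0.2mM ThPP, 0.2U/mL PO and HRP, 50uM Amplex final). Substrates 250uM a-KG, 2mM L-alanine; enzyme 10ng/uL; 30 min RT.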
# FLuc inh = Firefly luciferase inhibition profiling of diverse chemical library using quantitative high-throughput screening; Potency, µM (doses to about 115 µM), actives largely listed as inhibitors; 2.5% of 76,000 active; purified P. pyralis luciferase, luminescence, biochemical; AID 1347043, 2019; Luciferin 4-monooxygenase (Photinus pyralis), P08659; also: nearly all actives have a fitted effect of over 65% in size
# Target sequence (P08659 whole entry, looked up): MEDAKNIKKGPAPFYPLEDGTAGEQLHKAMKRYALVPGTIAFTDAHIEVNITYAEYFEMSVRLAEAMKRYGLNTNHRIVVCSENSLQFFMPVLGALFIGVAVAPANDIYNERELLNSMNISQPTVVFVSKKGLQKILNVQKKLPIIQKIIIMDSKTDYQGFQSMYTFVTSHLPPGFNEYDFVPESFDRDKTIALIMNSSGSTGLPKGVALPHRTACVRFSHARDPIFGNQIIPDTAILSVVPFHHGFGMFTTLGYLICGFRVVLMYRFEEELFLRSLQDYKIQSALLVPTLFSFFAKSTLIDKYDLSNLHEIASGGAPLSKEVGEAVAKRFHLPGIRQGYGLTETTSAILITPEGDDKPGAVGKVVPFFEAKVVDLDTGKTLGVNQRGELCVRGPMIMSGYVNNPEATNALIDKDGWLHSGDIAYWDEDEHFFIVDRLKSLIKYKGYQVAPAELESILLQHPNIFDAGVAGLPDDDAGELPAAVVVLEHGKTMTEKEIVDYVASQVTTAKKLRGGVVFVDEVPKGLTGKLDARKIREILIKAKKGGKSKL
#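 Cell-free enzyme assay, 10nM P. pyralis luciferase, luciferin and ATP each at 10uM. Inhibition profiled over a 6-point titration, read as luminescence.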
# NPR1 antag = Natriuretic polypeptide receptor (hNpr1) antagonism - Primary qHTS. AID 1347048, 2019. HEK293 hNpr1 GloSensor cGMP, ANP-stimulated luminescence. Potency, µM (series often up to 46.3 µM), for the others: at the highest dose activity change, negative = inhibition, hits mostly inhibitors. 1.6% of 76,000 active; calls by dose curve; also: nearly all actives have a fitted effect of over 60% in size
#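 HEK293 cells stably expressing human Npr1 and cGMP GloSensor pGS-40F, loaded 2 h with 2% GloSensor reagent, given compound 30 min at room temperature. Luminescence read before and 20 min after 0.1 nM hNppA.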
# HEK293 tox = Cytotoxic Profiling in HEK 293 Cell Line of Diverse Libraries Using Quantitative High-Throughput Screening | AID 1345083, 2018 | Potency, µM (titrated, usually from 115 µM), for inactives: at the top dose activity change, negative = cytotoxicity, usual class: inhibitors | 6.6% of 94,000 active | HEK 293 viability, ATP luminescence (CellTiter-Glo), 48-72 h; also: nearly all actives have a fitted effect of over 60% in size
#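 Luminescence from cellular ATP, measured with CellTiter-Glo, indicates HEK 293 viability. Cells plated at 250 cells/well are treated with compound for 48 or 72 hr at 37 degree Celsius before reagent addition.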
# NIH3T3 tox = Cytotoxic Profiling in NIH 3T3 Cell Line of Diverse Libraries Using Quantitative High-Throughput Screening. Potency, µM (titrated, usually from 96.7 µM), for the others: at the highest dose activity change, negative = cytotoxicity, most hits filed as inhibitors. 4.3% of 94,000 active. NIH 3T3 viability, CellTiter-Glo ATP luminescence, 48-72 h; also: nearly all actives have a fitted effect of over 55% in size
#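 Cytotoxicity was measured by CellTiter-Glo ATP luminescence after 48 or 72 h compound exposure at 37 °C. Mouse NIH 3T3 fibroblasts were seeded at 400 cells/well and dosed by 23 nL pin transfer.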
# An asterisk follows results filed as active; i = inactive; ? = inconclusive; nt = no result given; [ ] = dose if it differs, or a comment. Unless noted, calls follow the shape of the dose curve; as a rule, active = well fitted curve in the direction sought with a large enough effect; inconclusive = small, poorly fitted or top-dose-only effect, or another doubt; inactive = no such curve, though single readings can be large; an effect the other way counts as inactive or inconclusive. % is scaled to controls: 0 for no effect and ±100 for the full control effect; potency is read from the fitted curve at half-maximal effect.
SMILES,GPT2 inhibitor,FLuc inh,NPR1 antag,HEK293 tox,NIH3T3 tox
COCCOCC(=O)N1CCC2(CC1)c1nccn1-c1ccccc1CN2CC(C)C,i,i,-14.2%,-15.1%,i
Cc1ccsc1C(=O)N1CCC2(CC1)NCc1ccccc1-n1ccnc12,i,i,-9.0%,-16.7%,28.2µM*
CO/C1=C\C(C)=C\[C@@H](C)[C@@H](O)[C@@H](C)C/C(C)=C/C=C/[C@H](OC)[C@@H]([C@@H](C)[C@@H](O)[C@H](C)[C@@]2(O)C[C@@H](O)[C@H](C)[C@@H](C(C)C)O2)OC1=O,i,nt,nt,nt,nt
O=C(NC[C@H]1C[C@@H]2CCN1C[C@@H]2CN1CCC(Cc2ccccc2)CC1)Nc1ccccc1,4.1%,i,-1.5%,31.6µM*,?
O=C(CCc1nc2ccccc2s1)N1[C@H]2CC[C@@H]1c1cnc(-c3ccc(F)cc3)nc1C2,i,i,0.708µM*,39.8µM*,-26.1%
C#CCN1C(=O)[C@@H]2[C@H](c3ccccc31)[C@@H](C(=O)OCC)[C@@H](c1ccccc1)N2C(=O)c1ccco1,nt,nt,nt,31.6µM*,?
Cn1nc(-c2ccc3ccccc3c2)cc1[C@H]1CN2CC[C@H]1C[C@@H]2CNC(=O)c1cccs1,1.6%,?,-4.2%,20µM*,25.1µM*
CC/C=C/C=C/C1(C)OC(OC)=C(C(=O)C2C(C)C(=O)c3cc(OC)c(O)c(O)c3C2(C)O)C1=O (stereo not given),-26.8%[27.3 µM],nt,nt,nt,nt
O=S(=O)(NC[C@H]1C[C@@H]2CCN1C[C@@H]2CN1CCC(Cc2ccccc2)CC1)c1ccc(Cl)cc1,0.9%,i,-3.5%,7.08µM*,14.1µM*
COc1ccc2c(c1)C1(CCN(S(=O)(=O)c3cccc(Cl)c3)C1)C(=O)N2C (stereo not given),i,i,-0.2%,?,?
C#C[C@H]1CN2CC[C@H]1C[C@@H]2COC(=O)NCCC,i,i,-0.4%[70.6 µM],?,-28.9%[230 µM]
CC[C@H]1CN2CC[C@H]1C[C@@H]2COC(=O)Nc1cccc2ccccc12,i,i,-8.8%[70.6 µM],?,50.1µM*
CN1CCN(C[C@H]2CN3CC[C@H]2C[C@@H]3CNC(=O)Nc2ccccc2)CC1,1.5%[88.5 µM],i,4.4%[70.6 µM],3.9%[172 µM],?
COc1cc2c(cc1Oc1ccccc1)NC(=O)C21CCN(Cc2ccccc2)CC1,?,i,?,28.2µM*,28.2µM*
CC(C)CN1Cc2ccccc2-n2ccnc2C12CCN(C(=O)c1ccoc1)CC2,i,i,-21.1%,?,?
CC(C)(C)c1ccc(-c2cn(C[C@H]3CC4CCN3C[C@@H]4C(=O)NCc3ccccc3)nn2)cc1 (stereo not given in full),3.2%,i,5.9%,?,?
COc1ccc(C(=O)N2CCC3(CC2)c2nccn2-c2ccccc2CN3C)cc1,i,i,1.9%,-3.3%,i
O=C1NCCCCCCN(Cc2cccnc2)[C@H]2CCC[C@@H]12,i,i,0.7%,-11.9%,?
Cn1cc(-c2cnc3[nH]cc(CC(=O)N4CCN(Cc5ccccc5)CC4)c3c2)cn1,-3.9%[88.5 µM],?,-7.8%[70.6 µM],?,39.8µM*
COc1cc2c(cc1Oc1ccccc1)NC(=O)C21CCN(c2ncccn2)CC1,1.2%[88.5 µM],i,-30.3%[70.6 µM],?,79.4µM*
COc1ccccc1-c1cc([C@H]2CN3CC[C@H]2C[C@@H]3COC(=O)Nc2cccc(C(C)=O)c2)nc(C)n1,4.0%,i,-11.2%,89.1µM*,?
CC(C)CN1Cc2ccccc2-n2ccnc2C12CCN(C(=O)c1cccs1)CC2,i,i,-18.6%,44.7µM*,?
COc1ccc(-c2cc([C@H]3CN4CC[C@H]3C[C@@H]4CNS(=O)(=O)c3ccc(Cl)cc3)n(C)n2)cc1OC,-0.4%,i,-4.6%,28.2µM*,?
COc1ccc(-c2cc([C@H]3CN4CC[C@H]3C[C@@H]4CNC(=O)c3cccs3)n(C)n2)cc1OC,i,i,-2.6%,?,?
COc1cc2c(cc1OCc1ccccc1)N(C(=O)c1cc3ccccc3n1C)CC21CCN(C)CC1,i,i,-1.8%,25.1µM*,12.6µM*
SMILES,GPT2 inhibitor,FLuc inh,NPR1 antag,HEK293 tox,NIH3T3 tox
COc1ccc2c(c1)C1(CCN(C(=O)COc3ccc(Cl)cc3)C1)C(=O)N2C (stereo not given),4.9%,28.2µM*,-18.8%,-21.1%,?
COc1cc2c(cc1OC1CCCC1)NC(=O)C21CCN(C(=O)c2cccc(C#N)c2)CC1,-9.1%,i,-9.6%,?,22.4µM*
CCOC(=O)[C@H]1CN(C(=O)COc2ccccc2)[C@]2(C)C(=O)Nc3ccccc3[C@H]12,3.4%[27.3 µM],nt,nt,?,?
O=C1CC2CCN(Cc3cccc(Br)n3)CC2CCN1 (stereo not given),4.1%,nt,nt,i,i
CN1C(=O)N(C)C2(CCN(Cc3cn4cc(Cl)ccc4n3)C2)C1=O (stereo not given),i,i,11.7%,-1.4%,-13.2%
Cc1ccc(-n2nccn2)c(C(=O)N2CCN(c3nc4cc(Cl)ccc4o3)CCC2C)c1 (stereo not given),i,nt,nt,nt,nt
Cc1ccc(CN2C[C@@H]3C(C(N)=O)=NO[C@@H]3C2)nc1,-16.3%[88.5 µM],i,8.3%[70.6 µM],-9.2%[230 µM],112µM*
COc1ccc(CC(=O)N2[C@H]3CC[C@@H]2c2cnc(-c4ccc(F)cc4)nc2C3)cc1OC,i,i,-29.2%,79.4µM*,-18.8%
CCS(=O)(=O)N1[C@H]2CC[C@@H]1c1cnc(-c3ccc(F)cc3)nc1C2,?,i,?,39.8µM*,-29.9%
COc1cc(C(=O)N2CC[C@@H](O)[C@@H](N)C2)cc2nc(-c3cc4ccccc4n3CC3CC3)n(C)c12,0.4%,nt,nt,nt,nt
CN(C[C@H]1CN2CC[C@H]1C[C@@H]2CNC(=O)c1ccc(C(F)(F)F)cc1)c1ccccc1,1.2%[88.5 µM],i,?,28.2µM*,44.7µM*
CN1CCN(C(=O)Cc2c[nH]c3ncc(-c4ccc5c(c4)OCO5)cc23)CC1,-4.0%[88.5 µM],22.4µM*,-1.1%[70.6 µM],?,?
Cc1noc(C)c1CN1CCCCC1c1cccnc1 (stereo not given),3.1%,i,11.5%,-3.8%,-2.1%
Cc1nc(-c2ccc(N(C)C)cc2)cc([C@H]2CN3CC[C@H]2C[C@@H]3CNC(=O)N2CCOCC2)n1,i,i,-0.2%,?,?

# Assay outcomes as filed in PubChem.
